Source: PubChem BioAssay (Tox21)
Where “and” joins values, the source holds several entries; their conditions need not be identical. Equal values may be shown once. Results filed as inconclusive are left out. Entries that show only a call come without a potency. Values without a mark were called inactive. Calls of active or inactive are those of the source. Unless noted, the call rests on the fitted dose curve; in most records, active means well fitted curve in the direction sought with a large enough effect in the repeat runs; inconclusive means weak or mixed curves; inactive means no such curve, though single readings can be large; an effect the other way counts as inactive or inconclusive.

Assays:
[1] = qHTS assay to identify aromatase inhibitors - cell viability counter screen (AID 743084);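 further: cells stimulated with testosterone during compound exposure; nearly all actives have a fitted effect of over 55% in size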
[2] = target: Aryl hydrocarbon receptor (Homo sapiens) (UniProt P35869); assay: qHTS assay to identify small molecule that activate the aryl hydrocarbon receptor (AhR) signaling pathway (AID 743085); further: nearly all actives have a fitted effect of over 15% in size; further: potency means the concentration at half of the fitted maximal effect;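 on activation: HG2L7.5c1 human HepG2 liver cells with stably integrated DRE-driven firefly reporter; series mostly up to about 70 µM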
How it was run: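 24 h compound exposure, 37C, HepG2-derived HG2L7.5c1 cells with DRE-responsive luciferase. Readouts: fluorescence viability, then luminescence at room temperature after 30 min.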

[3] = qHTS assay to identify small molecule that activate the aryl hydrocarbon receptor (AhR) signaling pathway - cell viability counter screen (AID 743086);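 further: HepG2 liver cells carrying the AhR DRE luciferase reporter; series mostly up to about 70 µM; nearly all actives have a fitted effect of over 45% in size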
How it was run: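 HepG2-AhR-luc (HG2L7.5c1) cells, 4000/well, were preincubated 5 h at 37C, exposed to compound in qHTS format for 24 hr at 37C, then given CellTiter-Fluor for 30 min; viability was read as fluorescence in the reporter wells.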

[4] = target: Peroxisome proliferator-activated receptor gamma (Homo sapiens) (UniProt P37231); assay: qHTS assay to identify small molecule agonists of the peroxisome proliferator-activated receptor gamma (PPARg) signaling pathway (AID 743094; active means well fitted activation curve with a large enough effect in the signal ratio in the repeat runs, not every such curve was filed as active; the % refers to the signal ratio)
How it was run: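 Reporter activation was scored by fluorescence of cleaved LiveBLAzer B/G substrate (1 h, room temperature) in PPARg-bla HEK293H cells previously treated 17 h at 37C with DMSO-dissolved compounds.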

[5] = target: Peroxisome proliferator-activated receptor gamma (Homo sapiens) (UniProt P37231); assay: qHTS assay to identify small molecule antagonists of the peroxisome proliferator-activated receptor gamma (PPARg) signaling pathway (AID 743191; calls by dose curve; further: nearly all actives have a fitted effect of over 30% in size; further: potency means the concentration at half of the fitted maximal effect; on ratio activity, negative = inhibition: series mostly up to about 63 µM)
How it was run: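 GeneBLAzer PPARg UAS-bla HEK293H cells carrying a UAS-driven beta-lactamase reporter were plated at 3000 cells/well, preincubated 5 h at 37C, then given compound for 17 h at 37C; LiveBLAzer B/G FRET substrate was read after 1 h at room temperature.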

[6] = qHTS assay to identify small molecule antagonists of the peroxisome proliferator-activated receptor gamma (PPARg) signaling pathway - cell viability counter screen (AID 743194); further: nearly all actives have a fitted effect of over 55% in size
How it was run: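 PPARg-UAS-bla HEK293H cells were plated, rested 5 h at 37 C, then treated with compounds plus rosiglitazone (50 nM final) for 17 h at 37 C; viability was then read by CellTiter-Glo luminescence after 30 min at room temperature.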

[7] = qHTS assay for small molecule agonists of the antioxidant response element (ARE) signaling pathway (AID 743202; active means well fitted activation curve with a large enough effect in the signal ratio in the repeat runs, not every such curve was filed as active; the % refers to the signal ratio; further: potency means the concentration at half of the fitted maximal effect)
How it was run: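 Steps: seed ARE-bla HepG2 cells (2,000/well); incubate 5 h at 37 C; add compounds by pin tool; incubate 16 h at 37 C; add FRET substrate; read fluorescence after 2 h at RT.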

[8] = qHTS assay for small molecule agonists of the antioxidant response element (ARE) signaling pathway - cell viability counter screen (AID 743203; calls by dose curve; further: nearly all actives have a fitted effect of over 55% in size)
How it was run: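 Viability counter screen: stably transfected ARE-bla HepG2 line, 16 hrs compound exposure at 37C/5% CO2, ATP-based CellTiter-Glo luminescence measured in the reporter wells.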

[9] = qHTS assay for small molecule activators of the heat shock response signaling pathway (AID 743210; active means well fitted activation curve with a large enough effect in the signal ratio in the repeat runs, with a control signal flat, not every such curve was filed as active; the % refers to the signal ratio;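 further: HeLa cells with beta-lactamase reporter driven by heat shock elements; series mostly up to about 63 µM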)
How it was run: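 Activation of heat shock element-controlled beta-lactamase expression is measured in HeLa cells by LiveBLAzer FRET fluorescence, with compound exposure lasting 5 h at 37 C and substrate loading 2.5 h at room temperature.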

[10] = qHTS assay for small molecule activators of the heat shock response signaling pathway - cell viability counter screen (AID 743209); further: nearly all actives have a fitted effect of over 50% in size
How it was run: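 Viability of HSE-bla HeLa cells is measured with CellTiter-Glo in the wells already used for the reporter read. Compound exposure lasts 5 h at 37 C, and luminescence is read after 30 min at room temperature.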

Sequence of Aryl hydrocarbon receptor (Homo sapiens) (P35869 whole entry, looked up): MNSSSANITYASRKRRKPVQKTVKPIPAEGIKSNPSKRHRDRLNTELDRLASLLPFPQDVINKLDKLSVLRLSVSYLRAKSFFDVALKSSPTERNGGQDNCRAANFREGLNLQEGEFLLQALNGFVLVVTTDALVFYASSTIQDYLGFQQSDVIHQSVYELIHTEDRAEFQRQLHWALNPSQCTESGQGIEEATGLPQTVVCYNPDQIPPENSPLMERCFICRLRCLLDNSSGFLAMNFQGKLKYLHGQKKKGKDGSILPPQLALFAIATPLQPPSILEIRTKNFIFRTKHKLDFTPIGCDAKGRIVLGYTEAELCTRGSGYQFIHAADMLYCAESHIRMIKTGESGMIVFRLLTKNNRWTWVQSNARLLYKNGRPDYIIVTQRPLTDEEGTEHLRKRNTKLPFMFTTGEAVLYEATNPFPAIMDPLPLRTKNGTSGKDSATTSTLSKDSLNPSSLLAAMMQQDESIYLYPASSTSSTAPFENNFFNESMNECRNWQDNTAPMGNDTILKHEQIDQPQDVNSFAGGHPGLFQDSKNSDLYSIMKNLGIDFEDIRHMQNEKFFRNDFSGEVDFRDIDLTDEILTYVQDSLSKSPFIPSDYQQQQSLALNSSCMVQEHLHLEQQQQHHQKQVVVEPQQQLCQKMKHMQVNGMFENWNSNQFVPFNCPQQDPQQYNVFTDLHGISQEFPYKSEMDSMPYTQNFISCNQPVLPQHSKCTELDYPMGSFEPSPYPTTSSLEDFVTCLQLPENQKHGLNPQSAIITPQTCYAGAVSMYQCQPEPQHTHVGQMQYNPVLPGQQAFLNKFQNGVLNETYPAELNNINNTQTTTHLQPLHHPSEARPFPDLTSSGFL
Sequence of Peroxisome proliferator-activated receptor gamma (Homo sapiens) (P37231 whole entry, looked up): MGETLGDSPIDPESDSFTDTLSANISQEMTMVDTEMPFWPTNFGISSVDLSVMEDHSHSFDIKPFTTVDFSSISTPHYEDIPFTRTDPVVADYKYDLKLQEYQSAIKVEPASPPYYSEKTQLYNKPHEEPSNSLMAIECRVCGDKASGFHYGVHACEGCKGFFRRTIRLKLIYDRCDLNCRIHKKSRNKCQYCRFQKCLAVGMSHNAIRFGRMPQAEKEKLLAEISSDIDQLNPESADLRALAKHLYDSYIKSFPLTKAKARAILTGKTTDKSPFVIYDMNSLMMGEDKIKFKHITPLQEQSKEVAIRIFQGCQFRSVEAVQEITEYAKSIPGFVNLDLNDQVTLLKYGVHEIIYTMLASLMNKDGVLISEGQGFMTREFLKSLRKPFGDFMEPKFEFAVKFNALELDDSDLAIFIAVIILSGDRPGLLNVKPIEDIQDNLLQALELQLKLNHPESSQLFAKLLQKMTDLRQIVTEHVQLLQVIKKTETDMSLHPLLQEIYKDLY

SMILES	outcome [1]	Potency [2]	outcome [3]	outcome [4]	Potency [5]	outcome [6]	Potency [7]	outcome [8]	outcome [9]	outcome [10]	ratio activity, negative = inhibition [5]
CCCN(CCC)N=O	inactive	inactive	inactive	inactive	inactive	inactive	inactive	inactive	inactive	–	–
CC(C#N)CCC#N (centres undefined)	inactive	inactive	inactive	inactive	inactive	inactive	inactive	inactive	inactive	–	–
C1CN2CCN1CC2	inactive	inactive	inactive	inactive	inactive	inactive	inactive	inactive	inactive	inactive	–
COC(=O)c1ccccc1N	inactive	inactive	inactive	inactive	inactive	inactive	–	inactive	inactive	inactive	–
ClCCBr	inactive	inactive	inactive	inactive	inactive	inactive	inactive	inactive	–	inactive	–
CN(N=O)c1ccccc1	inactive	inactive	inactive	inactive	inactive	inactive	inactive	inactive	inactive	inactive	–
CC(Oc1ccc(Cl)cc1Cl)C(=O)O (centres undefined)	inactive	inactive	inactive	inactive	inactive	inactive	inactive	inactive	inactive	inactive	–
c1ccc(OP(Oc2ccccc2)Oc2ccccc2)cc1	inactive	inactive	inactive	inactive	inactive	inactive	–	inactive	inactive	inactive	–
CCCCCCCCCCCC#N	inactive	inactive	inactive	inactive	inactive	inactive	inactive	inactive	inactive	inactive	–
O=C(O)c1ccccn1	inactive	inactive	inactive	inactive	inactive	inactive	inactive	inactive	inactive	inactive	–
CCCCCOC(=O)c1ccccc1C(=O)OCCCCC	inactive	inactive	inactive	inactive	inactive	inactive	inactive	inactive	inactive	inactive	–
Nc1c(Cl)c(Cl)nc(C(=O)O)c1Cl	inactive	34 µM (active)	inactive	inactive	inactive	inactive	inactive	inactive	inactive	inactive	–
CCCC1COC(Cn2cncn2)(c2ccc(Cl)cc2Cl)O1 (centres undefined)	inactive	34.4 µM (active)	inactive	inactive	inactive	inactive	–	inactive	inactive	inactive	–
c1cc2c3c(cccc3c1)CC2	inactive	inactive	inactive	inactive	inactive	inactive	inactive	inactive	inactive	inactive	–
O=[N+]([O-])c1ccc([As](=O)(O)O)cc1	inactive	inactive	inactive	inactive	inactive	inactive	54.5 µM (active)	inactive	inactive	–	–
CC(C)NC(=O)N1CC(=O)N(c2cc(Cl)cc(Cl)c2)C1=O	inactive	4.86 µM (active) and 15.4 µM (active)	inactive	inactive	inactive	inactive	inactive	inactive	–	inactive	–
OC(O)C(Cl)(Cl)Cl	inactive	inactive	inactive	inactive	inactive	inactive	inactive	inactive	–	inactive	–
O=[N+]([O-])c1ccc(Oc2ccc(Cl)cc2Cl)cc1	inactive	inactive	inactive	inactive	inactive	inactive	inactive	inactive	inactive	inactive	–
C=C(C)CCl	inactive	inactive	inactive	inactive	–	inactive	inactive	inactive	inactive	inactive	-4.46% [at 5.95 µM]
CCOP(=S)(OCC)SCCSCC	inactive	inactive	inactive	inactive	inactive	inactive	inactive	inactive	inactive	inactive	–
NCCc1ccc(O)cc1	inactive	inactive	inactive	inactive	inactive	inactive	–	inactive	–	inactive	–
Cc1ccc([N+](=O)[O-])cc1C	inactive	inactive	inactive	inactive	inactive	inactive	inactive	inactive	inactive	–	–
COP(N)(=O)SC (centres undefined)	inactive	inactive	inactive	inactive	inactive	inactive	inactive	inactive	inactive	inactive	–
CCN(CC)CCO	inactive	inactive	inactive	inactive	inactive	inactive	inactive	inactive	inactive	inactive	–
Cc1[nH]c(=O)n(C(C)(C)C)c(=O)c1Cl	inactive	inactive	inactive	inactive	inactive	inactive	inactive	inactive	inactive	inactive	–

SMILES	outcome [1]	Potency [2]	outcome [3]	outcome [4]	Potency [5]	outcome [6]	Potency [7]	outcome [8]	outcome [9]	outcome [10]	ratio activity, negative = inhibition [5]
CN(C)N=O	inactive	inactive	inactive	inactive	inactive	inactive	inactive	inactive	inactive	inactive	–
CC(C)OC(=O)Nc1ccccc1	inactive	inactive	inactive	inactive	inactive	inactive	inactive	inactive	inactive	inactive	–
CCN(CC)c1ccccc1	inactive	inactive	inactive	inactive	inactive	inactive	inactive	inactive	inactive	–	–
BrCCBr	inactive	inactive	inactive	inactive	inactive	inactive	inactive	inactive	–	–	–
O=c1[nH]c(=O)[nH]c(=O)[nH]1	inactive	inactive	inactive	inactive	inactive	inactive	inactive	inactive	inactive	inactive	–
[O-][Cl+2]([O-])O	inactive	inactive	inactive	inactive	inactive	inactive	inactive	inactive	inactive	–	–
CCCCN(CC)C(=O)SCCC	inactive	inactive	inactive	inactive	inactive	inactive	inactive	inactive	inactive	inactive	–
CC(C)C1(C)N=C(c2nc3ccccc3cc2C(=O)O)NC1=O (centres undefined)	inactive	inactive	inactive	inactive	inactive	inactive	–	inactive	inactive	inactive	–
CCCCOC(=O)c1ccccc1C(=O)OCCCC	inactive	inactive	inactive	inactive	inactive	inactive	inactive	inactive	inactive	inactive	–
CN(C)CCO	inactive	inactive	inactive	inactive	inactive	inactive	inactive	inactive	inactive	–	–
Cc1cc(-c2cc(C)c(N)c(C)c2)cc(C)c1N	inactive	1.54 µM (active) and 756 nM (active)	inactive	inactive	inactive	inactive	inactive	inactive	inactive	–	–
C#CC(C)(C)NC(=O)c1cc(Cl)cc(Cl)c1	inactive	inactive	inactive	–	–	inactive	inactive	inactive	inactive	–	–
CC(C)(C)C(O)(CCc1ccc(Cl)cc1)Cn1cncn1 (centres undefined)	inactive	inactive	inactive	–	inactive	inactive	–	inactive	inactive	inactive	–
CC(Br)C(=O)O (centres undefined)	inactive	inactive	inactive	inactive	inactive	inactive	–	inactive	inactive	–	–
CCNc1nc(NC(C)C)nc(SC)n1	inactive	–	inactive	inactive	inactive	inactive	inactive	inactive	inactive	inactive	–
O=C1CCCN1	inactive	–	inactive	inactive	inactive	inactive	inactive	inactive	inactive	inactive	–
C[C@]12CC[C@H]3[C@@H](CC[C@@]45O[C@@H]4C(O)=C(C#N)C[C@]35C)[C@@H]1CC[C@@H]2O	inactive	inactive	inactive	–	–	inactive	–	inactive	inactive	–	–
CCCN(CCC)c1c([N+](=O)[O-])cc(C(F)(F)F)cc1[N+](=O)[O-]	inactive	–	inactive	inactive	inactive	inactive	inactive	inactive	inactive	inactive	–
CNC(=O)Oc1ccccc1OC(C)C	inactive	inactive	inactive	inactive	–	inactive	inactive	inactive	inactive	–	–
Clc1ccccc1Cl	inactive	inactive	inactive	inactive	–	inactive	inactive	inactive	inactive	–	–
Nc1ccccc1C(=O)O	inactive	inactive	inactive	inactive	inactive	inactive	–	inactive	inactive	inactive	–
CCOP(OCC)OCC	inactive	inactive	inactive	inactive	inactive	inactive	–	inactive	inactive	–	–
CCCCCCCCCl	inactive	inactive	inactive	inactive	inactive	inactive	–	inactive	inactive	inactive	–
CCCCN(CCCC)SN(C)C(=O)Oc1cccc2c1OC(C)(C)C2	inactive	inactive	inactive	inactive	–	–	–	inactive	inactive	–	–
CCc1cccc(C)c1N(C(=O)CCl)C(C)COC (centres undefined)	inactive	inactive	inactive	–	21.9 µM (active)	inactive	8.14 µM (active) and 19.3 µM (active)	inactive	inactive	inactive	–
